# Data reported in paper PMC5540273 (PLoS ONE, 2017).
# Experiments:
# Conditions in all cases: concentration: 1 μM, replicates: in singlicate; n = 1
# [1] = test system: RPS6KA5(Kin.Dom.2-C-terminal)
# [2] = test system: T1, RSK1(Kin.Dom.1-N-terminal)
# T1 construct: gene RPS6KA1
# [3] = test system: T2, RSK1(Kin.Dom.2-C-terminal)
# T2 construct: gene RPS6KA1
# [4] = test system: T3, RSK2(Kin.Dom.1-N-terminal)
# T3 construct: gene RPS6KA3
# [5] = test system: T4, RSK2(Kin.Dom.2-C-terminal)
# T4 construct: gene RPS6KA3
# [6] = test system: T5, RSK3(Kin.Dom.1-N-terminal)
# T5 construct: gene RPS6KA2
# [7] = test system: T6, RSK3(Kin.Dom.2-C-terminal)
# T6 construct: gene RPS6KA2
# [8] = test system: T7, RSK4(Kin.Dom.1-N-terminal)
# T7 construct: gene RPS6KA6
# [9] = test system: T8, RSK4(Kin.Dom.2-C-terminal)
# T8 construct: gene RPS6KA6
# S6K1 = test system: S6K1
# 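Also: KINOMEscan kinase panel screen.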
Structure (SMILES),%Inh [1] [%],%Inh [2] [%],%Inh [3] [%],%Inh [4] [%],%Inh [5] [%],%Inh [6] [%],%Inh [7] [%],%Inh [8] [%],%Inh [9] [%],%Inh (S6K1) [%]
Cl.c1ccc(Cn2ncc3cc(Nc4ncnc5ccccc45)ccc32)cc1 [GW273749],5,11,3,0,0,0,0,0,17,4
O=c1cc(N2CCOCC2)nc2n(Cc3cccc(Cl)c3)ccn12 [GSK2296823],7,10,0,21,27,0,0,0,19,0
OCCOCCn1ccc2ncnc(Nc3ccc(Oc4cccc(Cl)c4)c(Cl)c3)c21,0,0,0,0,0,3,4,0,2,0
Cn1cc(-c2ccc3c(c2)CCN3C(=O)Cc2cccc(C(F)(F)F)c2)c2c(N)ncnc21 [GSK2606414],0,0,2,18,0,0,0,0,12,4
CCc1nc(-c2cccc(N(C)S(=O)(=O)c3ccccc3)c2)c(-c2ccnc(Nc3ccc(N4CCN(C(C)=O)CC4)nc3)n2)s1 [GSK1645895],2,26,24,0,1,8,23,0,20,7
